This is a sample that favours compounds with a hit; in the whole collection about 4% have one here.
D1 antagonist: blocks dopamine activation of the human D1 receptor; P21728; HEK293 TREx D1 cells, calcium flux, dopamine EC80; stronger effect = lower value; activity change, negative = inhibition, % at 10 µM; 3.2% of 360,000 active; AID 504652; in the data active means activity change below about -30%; further: on the % scale 0 is the no-effect control and ±100 the full control effect
Target sequence (P21728 whole entry, looked up): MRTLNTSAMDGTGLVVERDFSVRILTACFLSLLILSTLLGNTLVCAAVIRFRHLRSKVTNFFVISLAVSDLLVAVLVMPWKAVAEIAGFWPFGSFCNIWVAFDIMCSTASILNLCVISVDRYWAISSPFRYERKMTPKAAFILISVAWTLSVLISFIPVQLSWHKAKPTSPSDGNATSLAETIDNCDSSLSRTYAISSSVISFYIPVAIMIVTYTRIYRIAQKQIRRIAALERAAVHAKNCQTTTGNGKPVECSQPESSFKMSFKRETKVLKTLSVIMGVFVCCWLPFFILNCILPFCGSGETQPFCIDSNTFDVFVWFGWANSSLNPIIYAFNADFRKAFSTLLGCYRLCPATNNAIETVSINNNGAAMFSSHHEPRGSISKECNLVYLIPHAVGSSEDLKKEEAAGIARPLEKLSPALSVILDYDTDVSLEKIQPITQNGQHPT
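Antagonism measured as reduced calcium response to an EC80 dopamine addition following 180 s compound pre-read; cells were inducible HEK293 Trex D1 plated overnight at 30 C, read kinetically at 1 cycle/sec.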
D1 ag: activates the human D1 dopamine receptor; 1% of 360,000 active; P21728; activation, % at 2 µM; HEK293 T-REx D1 cells, calcium flux, agonist mode; further: 0% is about no effect
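Inducible HEK293 T-REx D1 cells, force-coupled to calcium signalling, were plated at 4000 cells/well with tetracycline and held overnight at 30 C. After no-wash calcium dye loading, compound-evoked calcium rise over 180 s flagged agonists.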
TRHR ag: TRH receptor (human) agonism. TRHR cells, calcium flux fluo-8, FDSS agonist mode. activation, % at 2 µM. 0.18% of 360,000 active; further: 0% is about no effect
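In this calcium-flux screen, cells bearing human TRHR are dye-loaded with fluo-8, baselined for 10 cycles, then exposed to library compounds; positive kinetic calcium responses during the agonist phase mark hits, with TRH as control.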
GRP78 ERSR act: induces the endoplasmic reticulum stress response in human glioma cells; U87-MG GRP78 promoter luciferase reporter, 16 h; 0.02% of 420,000 active; AID 602332; Potency, µM, for the others: at the highest dose activation, most hits filed as activators; active means well fitted activation curve with a large enough effect; further: potency means the concentration at half of the fitted maximal effect; series mostly up to about 76 µM; % of control where 0% means no effect; nearly all actives have a fitted effect of over 35% in size
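ERSR induction read as luciferase luminescence (Bright-Glo, 10 min at room temperature) in stably transfected human U87-MG glioma cells exposed to compounds for 16 h, using GRP78 as sensor.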
TRHR PAM: TRH receptor (human) allosteric enhancement; P34981; TRHR cells, fluo-8 calcium fluorescence, EC20 TRH enhancement; enhancement, % at 2 µM; 0.66% of 360,000 active; in the data active means enhancement above about 30%; further: 0% is about no effect
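Enhancer read-out: after compound pinning and an initial kinetic agonist-mode read, an EC20 of TRH (10 nM final) was injected and fluo-8 calcium signal (Ex 480/Em 530) followed at 1 s/cycle for 100 cycles in TRHR-expressing cells.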
D1 PAM: potentiators of human D1 dopamine receptor; HEK293 TREx D1 cells, calcium flux, dopamine EC20 potentiation; potentiation, % at 10 µM; AID 504651; 0.036% of 360,000 active; in the data active means potentiation above about 30%; further: 0% is about no effect
Active calls of the source: *; . = not tested or not shown; ! = repeats disagree. Unless noted, no stated cut-off is given here; in the data, active means activation above about 30%; inactive means the rest.

SMILES	D1 antagonist	D1 ag	TRHR ag	GRP78 ERSR act	TRHR PAM	D1 PAM
COc1ccccc1CN1CCC2(CCC(CNC(=O)c3ccccc3N(C)C)O2)CC1 (stereo unspecified)	.	.	.	-3.5%	.	.
CN(Cc1ccccc1)c1oc(COc2ccccc2F)nc1C#N	-33.0*	28.9	-0.5	0.1%	4.7	.
Cc1ccc(CSc2nc(=O)c3c(n2C)NC(=O)CC3c2ccc(OC(C)C)cc2)cc1 (stereo unspecified)	-26.6	46.0*	6.6	2.8%	-3.6	-0.1
Cc1cc2c(c(=O)o1)C(c1ccc([N+](=O)[O-])o1)C(C#N)=C(N)O2 (stereo unspecified)	6.4	2.9	0.9	-1.2%	2.7	2.9
COc1ccc(C(=O)COC(=O)C(C(C)C)N2C(=O)C3C4C=CC(C4)C3C2=O)cc1 (stereo unspecified)	-58.8*	3.1	0.4	-0.8%	-2.3	2.3
Cc1ccccc1NS(=O)(=O)c1cccc2nonc12	2.3	0.4	-0.4	-5.8%	19.5	-2.3
COC(=O)[C@]1(C)N[C@H](CN(C)C(=O)c2ccccc2)[C@@H]2C(=O)N(Cc3ccccc3)C(=O)[C@@H]21	.	.	.	-1.1%	.	.
CCOC(=O)c1ccc(NC(=S)N(CCCN2CCCC(C)C2)Cc2ccco2)cc1 (stereo unspecified)	-38.6*	26.3	2.2	-0.9%	-8.9	-5.2
CCOC(=O)C1(CCCc2ccccc2)CCN(Cc2nccn2CC)CC1	-5.7	2.3	0.3	-4.7%	3.6	-2.6
COc1ccc(N2CCN(c3nc4ccccc4n4c(C)nnc34)CC2)cc1	-76.2*	-0.1	-0.2	-4.1%	0.4	-5.2
CCOc1ccc(C(=O)NC2CC3CCCC(C2)N3Cc2ccccc2)cc1 (stereo unspecified)	-15.8	5.2	0.5	-4.7%	20.9	-14.0
CCOc1ccc(NC(=O)Cn2cc(S(=O)(=O)NC)c(S(=O)(=O)NC)c2)cc1	-4.1	2.9	0.5	-0.8%	-3.7	-0.8
CCCCOC(=O)/C(C#N)=C\c1ccc(-c2ccc(Cl)cc2)o1	-5.1	9.2	1.7	2.9%	2.4	-0.7
Cc1c(C(=O)N2CCC(Cc3ccccc3)CC2)cccc1[N+](=O)[O-]	-3.5	1.9	0.5	-1.0%	0.4	-5.7
COc1ccc2c(c1OC)CN1CCc3cc4c(cc3[C@@H]1[C@@H]2O)OCO4	-66.1*	-1.7	0.1	8.6%	-4.0	-11.8
O=C(c1cc([N+](=O)[O-])ccc1Cl)N1CCN(c2ccccc2)CC1	10.4	2.8	-0.8	-3.3%	-1.2	-4.2
COCCCNC(=O)CCc1c(C)nc2cc(-c3ccc(Cl)cc3)nn2c1C	-54.0*	7.4	-0.7	-7.9%	10.2	-5.3
COc1ccc(CCN2CCC[C@H](CN3CCc4cc(OC)c(OC)cc4CC3=O)C2)cc1OC	.	.	.	-1.1%	.	.
C1CCC(C(CC2CCCCN2)C2CCCCC2)CC1 (stereo unspecified)	67.5	135.7*	2.0	-10.7%	26.2	12.8
COc1ccc(-c2cc(-c3ccc(Cl)cc3)n[nH]2)c(O)c1	-34.0*	1.4	0.7	7.0%	-5.2	-6.3
COc1ccccc1CNCC(O)Cn1c2ccccc2c2ccccc21 (stereo unspecified)	-10.2	89.9*	6.2	-1.7%	12.8	-4.8
Nc1ccc2nc(SCC(=O)Nc3ccc(N4CCOCC4)c(Cl)c3)sc2c1	-33.8*	17.5	-1.5	-0.4%	5.0	-4.0
Cc1cccc(NC(=O)COc2cccc3c2CCN(C)C3=O)c1	7.9	11.6	0.3	-1.4%	5.6	-4.2
Oc1ccc(CNCc2ccc3c(c2)OCO3)c2cccnc12	11.2	11.1	0.2	.	-4.6	-1.5
COc1cc(OC)cc(C(=O)NC(=S)Nc2ccc(N3CCCC3)cc2)c1	-34.9*	-0.5	-0.2	-5.2%	1.7	-5.0
SMILES	D1 antagonist	D1 ag	TRHR ag	GRP78 ERSR act	TRHR PAM	D1 PAM
COc1cc2c(cc1OC)[C@@H]1Cc3ccc(OC)c(OC)c3CN1CC2	-53.3*	2.5	1.0	-2.6%	-3.2	-5.8
COc1ccc(C(NC(=O)CN2C(=O)NC3(CCc4ccccc43)C2=O)c2ccc(OC)cc2)cc1 (stereo unspecified)	-7.4	2.1	1.3	-3.2%	1.7	-6.8
Cc1ccccc1CC1(CO)CCCN(Cc2ccn[nH]2)C1 (stereo unspecified)	-16.9	0.8	0.2	-3.3%	-4.6	-4.1
CC(=O)Nc1cc(O)c2nonc2c1O	.	.	.	-10.9%	.	.
CCOC(=O)c1ccc(NC(=S)N(CCCN2CCCC2)Cc2ccco2)cc1	-13.9	9.1	0.4	-2.9%	2.7	-7.4
Cc1ccc(NC(=O)c2sc3nc(CCl)[nH]c(=O)c3c2C)c(C)c1	-5.2	7.0	0.1	2.1%	-3.6	6.5
Cc1ccc(S(=O)(=O)NCCC(=O)OCC(=O)Nc2cccc(Cl)c2)cc1	-42.3*	7.3	-0.2	-4.3%	-5.5	-4.6
Cc1ccc(S(=O)(=O)N2CCC(c3nc(-c4cccs4)nc4ccccc34)CC2)cc1	.	.	.	-3.9%	.	.
CCOC(=O)C1CCN(C(=O)Cn2ncc3c4ccccc4n(Cc4ccccc4)c3c2=O)CC1	-11.3	0.0	-1.5	31.6µM*	0.2	-0.1
CC1CC(=O)NN=C1c1ccc(N(C)C)c([N+](=O)[O-])c1 (stereo unspecified)	-3.6	2.6	0.1	0.2%	3.2	-4.8
Cc1ccc(Sc2ccc(N3CCC(C(=O)Nc4cc(C)cc(C)c4)CC3)nn2)cc1	-47.5*	-0.6	0.2	-0.6%	11.6	6.3
Cc1ccc(C(=O)Nc2ccc3c(c2)CCC3)cc1	-3.0	-0.3	-1.9	-11.7%	35.1*	8.2
COc1cccc(NC(=O)CSc2nnc(-c3cccs3)o2)c1	8.2	2.5	-0.5	3.5%	7.9	4.8
N=c1sccn1CC(=O)Nc1cc(Cl)ccc1Oc1ccccc1	-10.6	55.5*	1.9	-6.5%	-14.3	-2.2
Cc1ccc(-n2nnnc2CN2CCCCC2)cc1	-16.0	-0.4	0.0	-0.5%	5.1	-3.5
Cn1c(=O)oc2cc(S(=O)(=O)NCCN3CCCCCC3)ccc21	-9.2	1.0	-0.4	-2.2%	-0.3	-1.0
COc1cccc(-c2ccc3c(N)c(C(=O)c4ccc(Br)cc4)sc3n2)c1	-4.2	80.5*	16.1	-2.9%	-1.4	-0.7
O=C(CC(NS(=O)(=O)c1ccc(Cl)cc1)c1ccco1)NCc1ccco1 (stereo unspecified)	-37.7*	9.1	-1.0	2.0%	-4.7	-4.0
CN(Cc1nccs1)C(=O)c1cc(COc2cccc3cnccc23)on1	-31.7*	15.8	0.1	-2.3%	-4.0	-0.5
CN(C)CCCOc1ccc2c(c1)Sc1ccccc1CC2=O	-60.1*	78.9*	-0.7	-2.8%	5.5	-5.7
CCC(=O)Nc1ccc(N2CCCCC2)c(C(=O)Nc2ccccc2C)c1	11.3	-3.4	-0.7	-1.7%	-0.1	-9.6
COc1ccc(OCc2cc(C(=O)N(Cc3nccn3C)C(C)C)no2)c2ccccc12	-5.4	5.9	0.2	-1.1%	2.4	2.8
Cc1cc(C(=O)NNC(=O)/C=C/c2ccco2)c(C)o1	2.2	2.3	0.5	-4.6%	-2.0	-2.4
